# Measured values as given in PubChem BioAssay AID624305 (National Center for Advancing Translational Sciences (NCATS), 2012).
# Results filed as inconclusive are left out. Active and inactive are the calls of the source. The call rests on the fitted dose curve; in most records, active means well fitted activation curve with a large enough effect; inconclusive means small, poorly fitted or top-dose-only effect; inactive means no such curve, though single readings can be large or run the other way.
# Assay: qHTS assay for re-activators of p53 using a Luc reporter: Hit Validation; further: nearly all actives have a fitted effect of over 75% in size; on activation: 0% is about no effect
# Details: p53-responsive luciferase reporter cells, luminescence, H1299 line expressing heat-sensitive Ala138Val p53; series mostly up to 46.1 µM; activation: at the top concentration
# Summary of the method: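 Hit confirmation with a 1:5 dilution series, at 37 deg C for 24 hrs, in H1299 cells co-expressing temperature-sensitive p53-A138V and p53-responsive luciferase. Nocodazole served as control; luminescence read after 10 min with detection reagent.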
# Potency means the concentration at half of the fitted maximal effect.
Structure (SMILES),Potency,activation
O=C(CCS(=O)(=O)c1ccccc1)Nc1ccc(-c2nc3ccccc3s2)cc1,651 nM (active),
CCc1cc2c(=O)c(-c3ccc4c(c3)OCCO4)coc2cc1OS(C)(=O)=O,4610 nM (active),
COc1ccc(-c2nnc(SCC(=O)/C(C#N)=C(\C)N)o2)cc1,326 nM (active),
COc1ccc2oc(C(=O)Nc3nnc(C)s3)c(C)c2c1,1840 nM (active),
Cc1ccc(-c2cc(-c3ccccc3Cl)[nH]n2)c(O)c1,14600 nM (active),
Cc1ccccc1-c1noc(N)c1C#N,,8.85% (inactive)
Fc1cccc(NCc2cn3ccccc3n2)c1,3260 nM (active),
N#CC(c1ccccc1)C1CCN(Cc2ccccc2)CC1 (stereo not drawn),,-1.04% (inactive)
CC1CCC(NC(=O)C2CCN(C(=O)Nc3ccccc3)CC2)CC1 (stereo not drawn),,27.6% (inactive)
O=C(CSc1nnc(-c2ccc(F)cc2)c2ccccc12)Nc1ccccc1,,30.7% (inactive)
O=C(c1cccc(Br)c1)c1coc2ccc(O)cc12,23100 nM (active),
O=C(CCS(=O)(=O)c1ccccc1)Nc1nc2c(s1)CCCC2,,24.5% (inactive)
Cc1nn(-c2ccccc2)c(N)c1Sc1ccc([N+](=O)[O-])cc1,,3.12% (inactive)
CC(=O)c1ccc(Nc2ncnc3c2oc2ccccc23)cc1,1640 nM (active),
COC(=O)c1ccc(CSc2nnc(-c3c[nH]c4ccccc34)n2-c2ccccc2)cc1,,5.21% (inactive)
Cc1ccc(C(=O)Nc2ncc3c(n2)CC(c2ccco2)CC3=O)cc1 (stereo not drawn),,31.8% (inactive)
Cc1cnc(C(=O)OCC(=O)Nc2ccc(OCc3ccccc3)cc2)cn1,18400 nM (active),
COc1cccc(/C=N/NC(=O)c2nc(-c3ccccc3)cc(-c3ccccc3)n2)c1O,,-23.6% [at 9.22 µM] (inactive)
COc1ccc(C(=O)O/N=C(\N)c2ccccc2)c(OC)c1,366 nM (active),

Structure (SMILES),Potency,activation
Oc1ccccc1-c1cc(-c2ccc3c(c2)OCCO3)n[nH]1,184 nM (active),
CC(Cc1ccccc1)NC(=O)c1ccc([N+](=O)[O-])cc1 (stereo not drawn),2590 nM (active),
CC1CCCN(C(=O)CN2C(=O)c3ccccc3S2(=O)=O)C1 (stereo not drawn),23100 nM (active),
COc1ccc(C(=O)C(CN2CCCC2)c2ccccc2)cc1 (stereo not drawn),,-30.7% (inactive)
Cc1cc(C(=O)Nc2nc3c(s2)CCCC3)cs1,231 nM (active),
CCC(=O)c1ccc(OC(=O)Cc2ccc(OC)cc2)cc1,,4.69% (inactive)
O=C(Oc1ccc2ccccc2c1Cl)N1CCCCCC1,5800 nM (active),
CC(C)(C)c1ccc(/C=C2\SC(=O)N(CCNC(=O)c3cccc(S(=O)(=O)N4CCOCC4)c3)C2=O)cc1,1840 nM (active),
O=C(CSCC(=O)Nc1cccc([N+](=O)[O-])c1)Nc1ccccc1,,-1.56% (inactive)
Nc1c(C(=O)c2ccc(Cl)cc2)oc2ccccc12,,-86.5% (inactive)
O=C(COC(=O)CNC(=O)c1ccc([N+](=O)[O-])o1)Nc1ncc(C(F)(F)F)cc1Cl,,-84.4% (inactive)
COc1ccccc1-c1cc(C(=O)Nc2cc(C)on2)no1,16400 nM (active),
Cc1cc2[nH]c3ccccc3c2c(C)n1,,-14.6% (inactive)
COc1ccccc1C(=O)O/N=C(\N)c1ccccc1Cl,,-84.4% (inactive)
CCc1nnc(NC(=O)CCC(=O)Nc2ccccc2)s1,,2.08% (inactive)
Cc1cs/c(=N/C(=S)Nc2ccccc2)n1C,1840 nM (active),
O=C(/C(=N/N=C/c1ccc(O)c(O)c1)c1ccccc1)c1ccccc1,,-3.12% (inactive)
O=S(=O)(N/N=C/c1ccccc1OCc1ccc(Cl)cc1)c1ccccc1,,-58.3% (inactive)
c1ccc(-c2cn3c(n2)SCC3)cc1,9200 nM (active),
